Bioassay records as filed in PubChem.
Hits are enriched below; roughly 10% of the tested compounds scored in any of these assays.
12-hLO inh: 12-hLO (ALOX12) enzyme inhibition; P18054; purified 12-hLO, xylenol orange hydroperoxide absorbance; Potency, µM (highest dose often 57.1 µM), for the others: at the top dose activity change, negative = inhibition, actives largely listed as inhibitors; 0.12% of 150,000 active; AID 1452; further: potency means the concentration at half of the fitted maximal effect; nearly all actives have a fitted effect of over 55% in size
Target sequence (P18054 whole entry, looked up): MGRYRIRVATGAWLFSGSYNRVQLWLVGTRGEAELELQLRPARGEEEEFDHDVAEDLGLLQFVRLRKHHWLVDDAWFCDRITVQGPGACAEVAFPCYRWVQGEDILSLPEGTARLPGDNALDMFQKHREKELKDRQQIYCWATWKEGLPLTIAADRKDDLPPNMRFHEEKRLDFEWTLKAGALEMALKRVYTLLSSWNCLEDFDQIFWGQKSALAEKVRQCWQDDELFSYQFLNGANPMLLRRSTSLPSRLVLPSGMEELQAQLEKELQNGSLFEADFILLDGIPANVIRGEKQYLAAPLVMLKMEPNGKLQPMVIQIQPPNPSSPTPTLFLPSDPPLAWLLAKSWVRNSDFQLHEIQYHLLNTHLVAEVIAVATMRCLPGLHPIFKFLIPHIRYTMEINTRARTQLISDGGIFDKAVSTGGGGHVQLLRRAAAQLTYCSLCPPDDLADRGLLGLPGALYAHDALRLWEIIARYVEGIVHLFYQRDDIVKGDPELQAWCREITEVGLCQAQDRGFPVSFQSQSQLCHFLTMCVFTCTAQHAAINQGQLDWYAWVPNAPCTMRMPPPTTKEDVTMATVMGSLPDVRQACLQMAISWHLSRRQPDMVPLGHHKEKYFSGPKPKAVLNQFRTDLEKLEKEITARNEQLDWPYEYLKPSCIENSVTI
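Purified human 12hLO (150 nM final) was preincubated with compounds for 15 min at room temperature in 25 mM Hepes pH 7.0, 0.01% Triton X-100, then reacted with 40 uM arachidonic acid for 30 min. Hydroperoxide was detected with ferrous iron/xylenol orange.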
HPGD inh: inhibitors of human 15-hydroxyprostaglandin dehydrogenase (HPGD) | Potency, µM, inactives show at the highest dose activity change, negative = inhibition, most hits filed as inhibitors | 4.3% of 150,000 active | P15428 | purified HPGD, NADH fluorescence kinetic, PGE2 substrate; active means well fitted inhibition curve with a large enough effect, not every such curve was filed as active; inconclusive means small, poorly fitted or top-dose-only effect, or another doubt; inactive means no such curve, though single readings can be large or run the other way; further: potency means the concentration at half of the fitted maximal effect
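NADH formation kinetics: reaction with 30 uM PGE2 and 1 mM NAD+ (final), 20 nM enzyme, Tris-HCl pH 8 with Tween 20, after 15 min compound preincubation at room temperature. Fluorescence change, last versus first of five reads.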
GLA inh pH 4.5: blocks human alpha-galactosidase A at pH 4.5 | purified enzyme, 4-MU-alpha-Gal fluorescence, pH 4.5 | activity change, negative = inhibition, % at 105 µM | 230,000 tested, under 10 active;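 further: 0% = full activity with enzyme and -100% = basal without enzyme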
ALDH1A1 inh: inhibitors of human aldehyde dehydrogenase 1A1 | P00352 | Purified ALDH1A1, NADH fluorescence, propionaldehyde substrate | Potency, µM (titrated, usually from 75.3 µM), for the others: at the top dose activity, negative = inhibition, usual class: inhibitors | 7.3% of 220,000 active | AID 1030; active means well fitted inhibition curve with a large enough effect, not every such curve was filed as active; inconclusive means small, poorly fitted or top-dose-only effect, or another doubt; inactive means no such curve, though single readings can be large or run the other way;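 further: potency means the concentration at half of the fitted maximal effect; plate controls were no enzyme wells and a reference inhibitor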
PNC assembly inh: blocks assembly of the perinucleolar compartment. PC3M PTB-GFP, PNC prevalence imaging, 16 h; hits give low values. activity change (PNC), negative = inhibition, % at 10 µM. 3.1% of 140,000 active;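 active means readout at or below -70, meaning at least 70% loss of cells showing the perinucleolar compartment, a nuclear body marking cancer cells; inconclusive means readout between -30 and a set limit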;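 further: plate controls were DMSO wells for no effect and camptothecin positive control wells for full effect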
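PC3M cells stably expressing PTB-GFP, 750–1000 cells/well, treated 16 h at 37 °C with compound (23 nl of library stock), in duplicate. After paraformaldehyde fixation and Hoechst stain, imaged at 20x; PNC prevalence scored by image analysis.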
aGal spleen mod: alpha-galactosidase A (human) modulation. P06280. human spleen homogenate, 4MU-alpha-Gal fluorescence, 40 min. Potency, µM (highest dose often 80 µM), inactives show top-dose activity change, negative = inhibition, hits mostly inhibitors. 0.008% of 240,000 active. AID 2107;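 further: potency means the concentration at half of the fitted maximal effect; 0% = enzyme with vehicle and -100% = no enzyme basal signal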
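Human spleen homogenate (1 ug) was the enzyme source, with 4-methylumbelliferyl-alpha-D-galactopyranoside (1 mM final) in pH 5.0 citrate buffer with 0.01% Tween-20. Compounds were titrated; after 40 min at 37C, NaOH/glycine stop, 4-MU fluorescence read; AC50 from Hill fits.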
The depositor's hits bear a star; ? = inconclusive; / = no result given; [ ] = another dose, or the depositor's remark. Unless noted, the call rests on the fitted dose curve; in most records, active means well fitted curve in the direction sought with a large enough effect; inconclusive means small, poorly fitted or top-dose-only effect, or another doubt; inactive means no such curve, though single readings can be large; an effect the other way counts as inactive or inconclusive. Unless noted, on the % scale 0 is the no-effect control and ±100 the full control effect.

SMILES	12-hLO inh	HPGD inh	GLA inh pH 4.5	ALDH1A1 inh	PNC assembly inh	aGal spleen mod
O=C(Nc1ccccc1)N1CCC2(CC1)CCN(C(=O)c1ccco1)CC2	-1%	1%	/	-5%	/	3%
COc1ccc(C[C@@H]2CN3C(=NC[C@@H]3C)N2C[C@H](C)NC(=O)CCC2CCCCC2)cc1	/	/	7	7.1µM*	/	5%
CCOC(=O)c1c(N2C(=O)CC(Sc3ccccc3C(=O)O)C2=O)sc2c1CCCC2 (stereo not drawn)	/	/	5	4.5µM*	/	-1%
CC(C)c1cccc2nc3c(c([Si](C)(C)C)c12)Cn1c-3cccc1=O	-5%	?	18	?	/	?
CCc1ccc(C2C(C#N)=C(N)SC(N)=C2C#N)s1	?	28µM*	10	?	13	8%
CC(=O)Oc1ccc2c(c1)CCC1C2CC[C@]2(C)C(OC(C)=O)CCC12 (stereo partly drawn)	-14%	-14%	-20	9%	/	2%
COc1ccccc1NC(=O)c1ccc(-n2cccn2)c([N+](=O)[O-])c1	/	/	2	25µM*	/	5%
COC1(OC)N=C(N)C2(C#N)C(c3cccc(Oc4ccccc4)c3)C12C#N (stereo not drawn)	-8%	-17%	4	22µM*	36	15%
CC(C)(C)OC(=O)NC(NC(=O)OCC1c2ccccc2-c2ccccc21)C(=O)O (stereo not drawn)	/	/	/	/	/	15%
O=C1CC(Nc2ccc(N3CCOCC3)cc2)C(=O)N1c1cccc(C(F)(F)F)c1 (stereo not drawn)	?	-27%	2	8.9µM*	22	4%
CCCN(CCC)C(=O)[C@@H](CCC(=O)O)NC(=O)c1ccccc1	2%[25.6 µM]	-7%	2	19%[20.9 µM]	/	-3%[29.1 µM]
COC(=O)[C@@]1(Cc2ccc(OC)cc2)[C@H]2c3cc(C(=O)N(C)C)n(CCN4CNCC4=O)c3C[C@H]2CN1C(=O)c1ccccc1	-1%	-16%	1	-9%	/	0%
CO/N=C(/C(=O)NC1C(=O)N2C(C(=O)O)=C(CSc3nc(=O)c(O)nn3C)CSC12)c1csc(N)n1 (stereo not drawn)	-4%	-10%	-6	-2%	/	2%
O=C1CSC(c2cccc([N+](=O)[O-])c2)N1c1ccc(O)cc1 (stereo not drawn)	/	/	0[21.1 µM]	5%	/	5%
O=S(=O)(NCC(c1ccccc1)N1CCNCC1)c1ccc(Cl)cc1 (stereo not drawn)	-18%	-18%	1	8.9µM*	-19	?
O=C(NCCN1C(=O)S/C(=C/c2ccccc2)C1=O)C1CCCN1C(=O)c1cccs1 (stereo not drawn)	-2%	/	2	-9%	-23	4%
CCOC(=O)/C(C#N)=N/Nc1c(C)n(C)n(-c2ccccc2)c1=O	/	/	-10	7.9µM*	/	-8%
O=c1c(-c2cc(F)cc(F)c2)nc2cnc(N3CCOCC3)nc2n1C[C@H]1CCCO1	/	/	/	?	/	12%
O=C(Nc1cc(S(=O)(=O)N2CCOCC2)ccc1O)c1ccc(NS(=O)(=O)c2ccc(Cl)s2)cc1	-7%	-14%	6	-13%	-134*	-3%
COc1cccc(SCC2(O)CCN(C(=O)c3ccc(Cl)cc3)CC2)c1	/	/	-4	?	/	3%
Cc1ccc2cc(CN(CC3CCCO3)C(=S)NCc3ccco3)c(=O)[nH]c2c1C (stereo not drawn)	-10%	-11%	-1	22µM*	?	3%
CC1=C(/C=C/C(C)=C/C=C/C(C)=C\C(=O)O)C(C)(C)CCC1	1%	-14%	-10	?	/	15%
CCOC(=O)c1sc(=S)n(-c2ccc3c(c2)OCO3)c1N	-2%	7.9µM*	2	10µM*	27	-7%
Cc1cccc(N=Cc2cc3c(cc2[N+](=O)[O-])OCO3)c1	?	-20%	3	?	-8	0%
Cc1ccc(S(=O)(=O)N(C)C)cc1NC(=S)NC12CC3CC(CC(C3)C1)C2	-20%	/	-6	?	-21	5%
SMILES	12-hLO inh	HPGD inh	GLA inh pH 4.5	ALDH1A1 inh	PNC assembly inh	aGal spleen mod
COC(=O)c1ccc(C(/C=C/[C@@H](C)C(=O)N(C)C)NC(=O)OCc2ccccc2)cc1 (stereo partly drawn)	0%	-13%	-6	?	/	-3%
Cc1cnc(CNc2ncncc2-c2cccc(NS(C)(=O)=O)c2)cn1	/	/	/	14%	/	10%
Cc1cccc(NC(=O)CSc2nc3ccc(N4C(=O)c5ccccc5C4=O)cc3s2)c1C	-1%	-15%	-15	?	2	3%
CCOC(=O)C(=O)N=Nc1c(O)n(C)c2ccccc12	/	/	5	14µM*	/	1%
Cc1noc(C)c1C(=O)N1CCCc2ccccc21	-6%	-26%	2	25µM*	26	5%
N#CC1=C(N)N2C(=C(C#N)C13CCCCC3)SC1CCCCC12O (stereo not drawn)	-7%	-13%	-7	0.71µM*	?	0%
COc1cccc(S(=O)(=O)Nc2ccc(C(=O)N3CCN(C(=O)c4ccco4)CC3)cc2)c1	-6%	-10%	-1	18µM*	51	-2%
CCCCNC(=O)c1ccc(NC(C)=O)c(Cl)c1	/	/	-1	4%	/	0%
NS(=O)(=O)c1ccc(CCn2c(=S)[nH]c3ccc(F)cc3c2=O)cc1	/	/	-2	2%	/	1%
CN(c1ccccc1C(=O)Nc1ccc(S(=O)(=O)N2CCCC2)cc1)S(C)(=O)=O	4%	-12%	1	13µM*	31	5%
C=CCc1ccc(OCCOCCOc2ccccc2[N+](=O)[O-])c(OC)c1	-7%	-13%	-23	?	-25	-3%
CCOc1ccc(-n2cnnn2)cc1S(=O)(=O)NC1CC1	2%	-20%	-8	4%	-13	-6%
COCCNC(=O)C(c1ccc(C)o1)N(C(=O)Cn1nnc2ccccc21)c1ccccc1 (stereo not drawn)	/	/	-15	3%	/	11%
CCc1ccc(-c2c(C)sc(NC(=O)C3CCC3)c2C#N)cc1	1%	-10%	3	-22%	55	-27%
COc1ccc(C2SCCN2C(=S)Nc2cccc(C(F)(F)F)c2)cc1 (stereo not drawn)	-8%	-14%	1	-7%	-82*	5%
O=C(Cn1c2c(sc1=O)C1c3ccccc3OCC1CS2)Nc1ccc(Cl)c(Cl)c1 (stereo not drawn)	-4%	-15%	-1	25µM*	56	1%
O=C(NCc1n[nH]c(=S)n1-c1ccccc1)c1ccc(S(=O)(=O)N2CCOCC2)cc1	2%	-15%	-1	18µM*	?	12%
COC(=O)c1c(-c2ccncc2)csc1NC(=O)c1ccoc1C	-1%	-23%	4	-7%	13	4%
Cc1nnc(N/N=C/c2ccc(-c3ccc(Br)cc3)o2)n1N	/	/	-9	7.9µM*	/	2%
N#C/C(=C\c1ccccc1)C(=O)NC(=O)Oc1ccccc1	-2%	-15%	3	-34%	?	8%
